Laboratory results reported in PubChem BioAssay AID2061319 (National Center for Advancing Translational Sciences (NCATS), 2025).
Inconclusive results are not listed. Calls of active or inactive are those of the source. Calls come from the whole dose curve; as a rule, active = well fitted inhibition curve with a large enough effect; inconclusive = small, poorly fitted or top-dose-only effect; inactive = flat fitted curve, though single readings scatter. Square brackets hold non-standard residues; d marks the D form. Peptide text beside a SMILES is read from it. * marks the point of attachment. Dolaproine = CO[C@@H]([C@@H]1CCCN1)[C@@H](C)C(=O)O; Dil = CC[C@H](C)[C@H](NC)[C@@H](CC(=O)O)OC; X1 = C[C@@H](N*)[C@@H](O)c1ccccc1; NMeV = CN[C@H](C(=O)O)C(C)C

Test: Identification of antibody-drug conjugate (ADC) payloads which are substrates of ATP-binding cassette drug efflux transporters: ABCG2-H460-MX20 cell line with Ko143
Conditions: H460-MX20 (ABCG2) + Ko143, CellTiter-Glo viability, 48 h; series mostly up to 28.7 µM
Text: Antibody-drug conjugates (ADCs) feature an antibody recognizing a specific protein joined to a potent toxic payload. Numerous antibody-drug conjugates have received FDA approval; however, clinical resistance arises. Resistance mechanisms include decreased expression or mutation of the antibody target, impaired payload release, or increased expression of ATP-binding cassette (ABC) efflux transporters associated with multidrug resistance. We therefore sought to characterize the interaction of ABC multidrug transporters with ADC payloads. We performed a high-throughput screen with 27 common ADC payloads using cells lines expressing ABC transporters P-glycoprotein (P-gp, encoded by ABCB1) or ABCG2 (encoded by ABCG2). Confirmatory assays were also performed using cells transfected to express P-gp, ABCG2, or MRP1 (encoded by ABCC1). Several commonly used ADC payloads were substrates of P-gp, including calicheamicin gamma1, monomethyl auristatin E, DM1, and DM4. All the pyrrolobenzodiazepines tested - SJG136, SGD-1882, SG2057, and SG3199 - were substrates of P-gp, ABCG2, and MRP1. […] These findings highlight the risk of transporter-mediated resistance with certain ADC payloads and underscore the importance of selecting payloads that evade ABC transporter recognition in future ADC development.
HEK-293 cells were transfected with empty vector (pcDNA) or vector containing the human ABCB1 (MDR-19), ABCG2 (R-5), or ABCC1 gene (MRP1) and were maintained in EMEM with 2 mg/mL G418 added to maintain transporter expression. The HeLa derivative KB-3-1 and the P-gp overexpressing KB-8-5-11 subline were maintained in DMEM; KB-8-5-11 additionally received 100 ng/mL colchicine. H460 parental cells were obtained from the Division of Cancer Treatment and Diagnosis Tumor Repository, National Cancer Institute at Frederick, MD and were cultured in RPMI. The ABCG2 expressing subline H460 MX20 was generated by selecting H460 cells in 20 nM mitoxantrone. Media in all cases was supplemented with 10% FBS and 1% penicillin-streptomycin. We explored 27 common ADC payloads, in two orthogonal, paired cell line sets-a drug selected and transfected set for each transporter--to identify substrates of the ABC transporters P-gp and ABCG2. Compounds were sourced from Levena Biopharma (San Diego, CA), Selleck Chem (Houston, TX), ChemieTek (Indianapolis, IN), or Microsource Discovery Systems (Gaylordsville, CT). Screening was performed as previously described. Briefly, cells were plated at a density of 500 cells/well in 1536 well plates with compounds added using a 1536-head pin tool (Kalypsys, San Diego CA). Cells were incubated with cytotoxic drugs and processed with CellTiter Glo reagent (Promega, Madison, WI) to determine viability after 48 hours. P-gp substrates were identified by comparing compound activity between paired sets of low-expressing (sensitive) and over-expressing (resistant) cell lines.

Row | SMILES | Potency
1 | CC[C@H](C)[C@H](NC(=O)[C@H]1CCCCN1C)C(=O)N(C)[C@H](C[C@@H](OC(C)=O)c1nc(C(=O)O)cs1)C(C)C | inactive
2 | CC[C@@]1(O)C(=O)OCc2c1cc1n(c2=O)Cc2cc3ccccc3nc2-1 | 238 nM (active)
3 | CC[C@H](C)[C@H](NC(=O)[C@H]1CCCCN1C)C(=O)N(C)[C@H](C[C@@H](OC(C)=O)c1nc(C(=O)N[C@@H](Cc2ccccc2)C[C@H](C)C(=O)O)cs1)C(C)C | inactive
4 | CC[C@H](C)[C@@H]([C@@H](CC(=O)N1CCC[C@H]1[C@H](OC)[C@@H](C)C(=O)N[C@H](C)[C@@H](O)c1ccccc1)OC)N(C)C(=O)[C@@H](NC(=O)[C@@H](NC)C(C)C)C(C)C (H-[NMeV]V[Dil][Dolaproine]-X1) | inactive
5 | CC[C@H](C)[C@@H]1NC(=O)CNC(=O)[C@H]2Cc3c([nH]c4cc(O)ccc34)S(=O)C[C@H](NC(=O)CNC1=O)C(=O)N[C@@H](CC(N)=O)C(=O)N1C[C@H](O)C[C@H]1C(=O)N[C@@H]([C@@H](C)[C@@H](O)CO)C(=O)N2 (stereo partly drawn) | 533 nM (active)
6 | COc1cccc2c1C(=O)c1c(O)c3c(c(O)c1C2=O)C[C@@](O)(C(=O)CO)CC3OC1CC(N2CCOC(OC)C2)C(O)C(C)O1 (stereo partly drawn) | 9.5 nM (active)
7 | COc1cc2cc(C(=O)N3C[C@@H](CCl)c4c3cc(O)c3ccccc43)[nH]c2c(OC)c1OC | 1.9 nM (active)
8 | CC[C@H](C)[C@@H]([C@@H](CC(=O)N1CCC[C@H]1[C@H](OC)[C@@H](C)C(=O)N[C@H](C)[C@@H](O)c1ccccc1)OC)N(C)C(=O)[C@@H](NC(=O)[C@H](C(C)C)N(C)C)C(C)C | 6710 nM (active)
